# Bioassay records as filed in PubChem.
# Only some compounds are listed: those with a hit (about 0.93% of all), similar ones and a draw of the others.
# CIT2-GFP yeast – modulators of CIT2-GFP expression in yeast, primary screen, S. cerevisiae, GFP fusion, multiplex flow cytometry, MLPCN library; S. cerevisiae CIT2-GFP strain, 3 h; 100 means same as DMSO wells; GFP response vs DMSO, % at 10 µM; 320,000 compounds, 0.065% hits; AID 2029, 2009;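 active = GFP response relative to DMSO above a set limit, near the screen mean plus 3 SD, cut at about 150% in these data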;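 note: ratio of well median GFP fluorescence to mean of DMSO wells on the plate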
# AGP1 TOR yeast – modulators of AGP1-GFP expression in yeast TOR pathway, primary screen, cell-based, multiplex flow cytometry, S. cerevisiae, MLPCN library. 3 h; GFP as percent of DMSO wells. GFP response vs DMSO, % at 10 µM. 320,000 compounds, 0.02% hits. AID 2066, 2009;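 active = GFP response relative to DMSO above a set limit, near screen average plus 3 SD, cut at about 150% in these data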;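 note: median GFP channel fluorescence of the gated AGP1 strain per well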
# RPL19A TOR yeast – RPL19A-GFP expression modulators in yeast, primary screen, cell-based, S. cerevisiae, multiplex flow cytometry, MLPCN; percent response vs DMSO, % at 10 µM; S. cerevisiae RPL19A-GFP strain, 3 h; active compounds read low; 330,000 compounds, 0.3% hits;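 active = percent response vs DMSO below 50%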;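 note: median channel GFP fluorescence of the barcoded RPL19A-GFP strain; ratio of sample median GFP to plate DMSO average so 100% = DMSO; lower means less RPL19A-GFP as with rapamycin TOR inhibition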
# LAP4 TOR yeast – modulators of LAP4-GFP expression in yeast, primary screen, S. cerevisiae, multiplex flow cytometry, MLPCN library | 3 h; median GFP as percent of DMSO wells | GFP response vs DMSO, % at 10 µM | 320,000 compounds, 0.34% hits;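 active = GFP response vs DMSO above a set limit, about the screen mean plus 3 SD, cut at about 150% in these data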
# MEP2-GFP yeast – modulators of MEP2-GFP levels in yeast, primary screen, S. cerevisiae, multiplex flow cytometry, MLPCN library | S. cerevisiae MEP2-GFP strain, 3 h; 100% = DMSO control level | 330,000 compounds, 0.51% hits | AID 2016, 2009 | GFP response vs DMSO, % at 10 µM;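 active = GFP response versus DMSO above a set limit, roughly screen mean plus 3 SD, cut at about 180% in these data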;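 note: median GFP fluorescence of the barcode-gated MEP2-GFP cells per well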
# LAP4 cherry2 – LAP4-GFP expression modulators in yeast, confirmation, cell-based, second cherry pick, flow cytometry; shares compounds with LAP4 TOR yeast; S. cerevisiae LAP4-GFP strain, 3 h; GFP response vs DMSO, % at 10 µM; 590 compounds, 20% hits; AID 2621, 2010;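 active = GFP signal as percent of the solvent control above about 150%, meaning raised reporter expression, limit read from the data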;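 note: ratio of well median GFP fluorescence to plate DMSO mean so 100% = DMSO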
# MEP2-GFP pick2 – modulators of MEP2-GFP levels in yeast, confirmation, S. cerevisiae, flow cytometry GFP, second cherry picks; AID 2622, 2010; GFP response vs DMSO, % at 10 µM; 590 compounds, 10% hits; shares compounds with LAP4 TOR yeast; S. cerevisiae MEP2-GFP strain, 3 h;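 active = GFP signal above 150% of the solvent control wells, that is a rise of more than half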;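 note: median channel GFP fluorescence of all gated yeast cells per well; ratio of median GFP to plate DMSO average so 100% = DMSO level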
# RPL19A GFP CP2 – RPL19A-GFP modulators in TOR pathway yeast, confirmation, cell-based, S. cerevisiae, flow cytometry, second cherry pick. GFP response vs DMSO, % at 10 µM. S. cerevisiae RPL19A-GFP strain, 3 h; active compounds read low; 100% means same as DMSO wells. 590 compounds, 3% hits. shares compounds with LAP4 TOR yeast. AID 2623, 2010;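 active = under 65% GFP response relative to DMSO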;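 note: median GFP channel fluorescence per well over the all cells gate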
# CIT2 GFP CP2 – modulators of CIT2-GFP expression in yeast, confirmation, flow cytometry, second cherry pick, single plex. S. cerevisiae CIT2-GFP strain, 3 h; DMSO control wells read 100%. AID 2624, 2010. 590 compounds, 8% hits. shares compounds with LAP4 TOR yeast. GFP response vs DMSO, % at 10 µM;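 active = GFP response vs DMSO above about 150%, limit read from the data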;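 note: median green fluorescence per well over all gated yeast cells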
# AGP1-GFP pick2 – AGP1-GFP expression modulators, hit retest, confirmation, cell-based, flow cytometry, S. cerevisiae, cherry pick set 2; shares compounds with LAP4 TOR yeast; S. cerevisiae AGP1-GFP strain, 3 h; percent response vs DMSO, % at 10 µM; 590 tested, under 10 active;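 active = over 150 percent of DMSO response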;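 note: median GFP channel fluorescence over all cells without mother daughter split; sample median GFP divided by mean DMSO control so 100% equals DMSO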
# s288c autofluor – compound autofluorescence in yeast s288c, dose response, artefact control for yeast TOR pathway GFP screen, s288c strain | AID 2757, 2010 | fluorescence change (kMESF span) at 33 µM | 610 tested, under 10 active | shares compounds with LAP4 TOR yeast | S. cerevisiae s288c, 520 nm autofluorescence, flow cytometry, 3 h; active compounds read high; zero means same as solvent-only cells;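 active = fluorescence span over the dose series, or activity score, above about 33, limit read from the data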
# Yeast autofl DR – autofluorescence of compounds in yeast s288c, dose response, artefact control for yeast TOR pathway GFP screen, primary hits, KU SAR, s288c parental. 110 tested, under 10 active. S. cerevisiae s288c parental, compound autofluorescence, flow cytometry, 3 h. AID 488829, 2010. fluorescence change (span) at 33 µM. shares compounds with LAP4 TOR yeast;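 active = fluorescence change span, or the activity score built from it, above 25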
# TORC1 bypass – wild-type yeast growth inhibition sparing TORC1 bypass cells, mechanism study for yeast TOR pathway GFP screen, BY4741 wild type, TORC1 bypass strain. shares compounds with LAP4 TOR yeast. AID 504456, 2011. growth rating (0-3) at 30 µM. S. cerevisiae BY4741 spot growth rating, 48-72 h; active compounds read low. 120 tested, under 10 active;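 active = growth rating at most 1 for wild type yeast while the TORC1 bypass strain still grows fully, rated 3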
# Numbers without * were called inactive; nt = not tested or not shown; + = active, no number; [ ] = another dose, or the depositor's remark.
SMILES,CIT2-GFP yeast,AGP1 TOR yeast,RPL19A TOR yeast,LAP4 TOR yeast,MEP2-GFP yeast,s288c autofluor,others
COc1ccc(N=N/C(=C\O)C(=O)c2cccs2)cc1,73.5,77.8,95.8,108.8,93.5,nt,
C#CCOCCOCCOCCNc1nc(N2CCN(C(=O)[C@H](CCCCN)n3cc([C@@H](N)CC(C)C)nn3)CC2)nc(N2CCN(C(=O)[C@H](Cc3ccc(O)cc3)n3cc([C@@H](N)CC(C)C)nn3)CC2)n1,99.4,94.2,100.1,113.1,92.5,nt,
Cc1ccccc1NS(=O)(=O)c1ccc(C(=O)N2CCCC(C(F)(F)F)C2)cc1 (stereo not drawn),79.3,86.7,86.4,82.4,96.1,nt,
O=C1c2ccccc2C(=O)C2OC12 (stereo not drawn),87.7,98.0,78.9,163.0*,131.5,2.14,
CC1CCN(C(=O)C(=O)c2cn(CC(=O)N3CCCC3)c3ccccc23)CC1,159.4*,103.7,95.5,100.9,114.4,nt,LAP4 cherry2=99.2;MEP2-GFP pick2=101.3;RPL19A GFP CP2=98.5;CIT2 GFP CP2=109.9;AGP1-GFP pick2=96.7
N#Cc1c2ccc([N+](=O)[O-])cc2[n+]([O-])n1-c1ccccc1,94.1,53.4,93.4,165.1*,94.9,0.71,LAP4 cherry2=179.4*;MEP2-GFP pick2=136.2;RPL19A GFP CP2=119.2;CIT2 GFP CP2=111.2;AGP1-GFP pick2=89.0
O=C(NCc1ccccn1)C(=O)NCC1OCCN1C(=O)c1ccc(Cl)cc1 (stereo not drawn),101.0,89.1,93.9,83.1,95.1,nt,
Cc1cc(C(=O)COC(=O)COc2ccccc2C#N)c(C)n1CC1CCCO1 (stereo not drawn),95.8,95.7,95.5,91.1,93.3,nt,
C#CCOc1c(Cl)cc(C2C3=C(CCCC3=O)N(CC(=O)O)C3=C2C(=O)CCC3)cc1OC,79.9,32.6,51.9,87.5,117.3,nt,LAP4 cherry2=104.2;MEP2-GFP pick2=117.0;RPL19A GFP CP2=101.5;CIT2 GFP CP2=111.2;AGP1-GFP pick2=99.0
CC(C)(C)c1cc(C(c2cccnc2)N2CCN(CCO)CC2)cc(C(C)(C)C)c1O (stereo not drawn),94.6,83.1,88.6,160.6*,99.0,23.6,
COc1cc(/C=C2/C(=O)ON=C2c2ccccc2)ccc1O,98.7,77.8,94.7,172.9*,93.2,0.2,
COc1ccc(-c2nc(-c3cccs3)c(-c3cccs3)[nH]2)cc1O,104.4,51.0,67.5,164.4*,101.3,nt,LAP4 cherry2=106.2;MEP2-GFP pick2=101.3;RPL19A GFP CP2=98.0;CIT2 GFP CP2=97.3;AGP1-GFP pick2=96.9
O=C1c2cccc3c([N+](=O)[O-])ccc(c23)C(=O)N1CCc1ccccn1,123.0,87.6,95.6,152.2*,167.2,11.6,
CC(C)c1cc(-c2cc(C(=O)NCc3ccccc3)on2)nc(NC2CCCC2)n1,77.5,79.9,94.0,155.7*,91.7,nt,LAP4 cherry2=125.2;MEP2-GFP pick2=118.8;RPL19A GFP CP2=98.5;CIT2 GFP CP2=109.9;AGP1-GFP pick2=100.5
CCN(c1ccccc1)S(=O)(=O)c1ccc(OC)c(NC(=O)c2cc(F)c(F)c(F)c2F)c1,92.6,116.7,95.1,176.8*,114.3,nt,LAP4 cherry2=100.0;MEP2-GFP pick2=99.8;RPL19A GFP CP2=101.1;CIT2 GFP CP2=98.4;AGP1-GFP pick2=97.4
COc1ccc(NC(=O)CSc2nc3ccccc3c(=O)n2CCCO)cn1,92.5,95.0,94.2,95.8,97.2,nt,
COCCNC(=O)C(c1ccc(C)cc1)N(Cc1ccccc1)C(=O)CCC(=O)Nc1ccccn1 (stereo not drawn),112.6,93.6,95.6,95.8,93.1,nt,
CC(=O)Oc1ccc(N2C(=O)C3C4C=CC(O4)C3C2=O)cc1 (stereo not drawn),100.3,100.2,98.5,118.2,98.3,0.1,
CC(=O)C(Cl)C(=O)Nc1ccccc1 (stereo not drawn),nt,nt,nt,nt,nt,nt,LAP4 cherry2=120.2;MEP2-GFP pick2=121.5;RPL19A GFP CP2=103.4;CIT2 GFP CP2=123.3;AGP1-GFP pick2=112.2
COc1ccc(Cc2nnc(Cl)c3ccccc23)cc1OC,97.5,102.2,91.3,nt,98.0,nt,
Cc1c(N2C(=O)/C(=C/c3ccccc3)SC2=S)c(=O)n(-c2ccccc2)n1C,118.7,96.5,92.5,90.3,76.0,nt,
N#CC1(NC(=O)COC(=O)c2nc(Cl)c(Cl)c(N)c2Cl)CCCCC1,117.6,120.4,106.3,114.0,106.5,nt,
CCn1c(=O)c([N+](=O)[O-])c(Cl)c2ccccc21,90.3,76.3,62.2,103.5,94.8,nt,LAP4 cherry2=118.3;MEP2-GFP pick2=133.1;RPL19A GFP CP2=71.9;CIT2 GFP CP2=81.4;AGP1-GFP pick2=77.3
CCOC(=O)c1c(C)[nH]c(C(=O)COC(=O)c2[nH]c(C)c(C(C)=O)c2C)c1C,112.7,108.0,103.4,109.7,107.4,nt,
CCCS(=O)(=O)c1nnnn1-c1cccc(OC)c1,66.7,78.9,80.3,203.9*,90.0,2.04,
SMILES,CIT2-GFP yeast,AGP1 TOR yeast,RPL19A TOR yeast,LAP4 TOR yeast,MEP2-GFP yeast,s288c autofluor,others
COc1cc(/C=C2\CC/C(=C\c3cc(OC)c(OC)c(OC)c3)C2=O)cc(OC)c1OC,103.4,103.7,103.8,98.0,98.3,nt,
COc1ccc(-c2cc(C)no2)cc1S(=O)(=O)Nc1cccc(CN2CCCC2)c1,93.1,100.0,100.9,91.5,99.9,nt,
CNc1nc(N)c([N+](=O)[O-])c(Nc2cccc(F)c2)n1,274.2*[may fluoresce green],134.0,73.5,139.7,337.6*[may fluoresce green],-0.2,LAP4 cherry2=141.3;MEP2-GFP pick2=+;RPL19A GFP CP2=78.5;CIT2 GFP CP2=350.4*;AGP1-GFP pick2=159.4*;Yeast autofl DR=0.07;TORC1 bypass=1*
O=C(Oc1ccc(Cl)c2cccnc12)c1cccc([N+](=O)[O-])c1,85.0,88.0,92.8,96.2,91.3,nt,
O=C(OC1CSc2nc3ccccc3n2C1)c1ccco1 (stereo not drawn),90.1,25.2,18.1*,94.0,282.5*,nt,LAP4 cherry2=101.0;MEP2-GFP pick2=104.8;RPL19A GFP CP2=101.1;CIT2 GFP CP2=104.0;AGP1-GFP pick2=103.5
CCC(C)Nc1nc(N)c([N+](=O)[O-])c(Nc2cccc(F)c2)n1 (stereo not drawn),nt,nt,nt,nt,nt,nt,Yeast autofl DR=0.06;TORC1 bypass=3
